Screens: PubChem BioAssay, Broad Institute
ID4 SMM = binds human ID4 protein on microarray; P47928; small molecule microarray, Flag-ID4 binding, fluorescence F/B; calls only; 1.2% of 31,000 active; call rule not given here;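 further: a binder raises fluorescence above local background on the spot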
Target sequence (P47928 whole entry, looked up): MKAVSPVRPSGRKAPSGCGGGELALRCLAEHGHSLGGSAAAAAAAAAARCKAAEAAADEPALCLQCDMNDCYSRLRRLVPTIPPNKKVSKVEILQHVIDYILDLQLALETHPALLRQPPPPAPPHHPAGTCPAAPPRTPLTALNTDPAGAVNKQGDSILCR
STK33 inh = blocks human STK33 kinase activity; inhibition, % at 12.5 µM; Q9BYT3; 0.44% of 27,000 active; ADP-Glo luminescence, MBP substrate; in the data active means inhibition above about 20%
p53 PUMA act = re-activators of the mutant p53 pathway. SW480 PUMA-promoter luciferase, p53 mutant reactivation. activation, % at 9.98 µM. 1.5% of 28,000 active. AID 624151; in the data active means activation above about 52%
Numbers without * were called inactive; i = inactive; · = no result shown; + = active, no number. Shown are actives, neighbours in structure and some others; about 2.1% of the full set was active somewhere.

SMILES	ID4 SMM	STK33 inh	p53 PUMA act
NC(=S)c1ccc(N2CCC(C(F)(F)F)CC2)nc1	·	-3	·
COc1cc2c(=O)oc(-c3c(-c4c(F)cccc4Cl)noc3C)nc2c(OC)c1OC	i	·	3
COc1ccc(-c2cc(=O)c3c(O)cc(O)cc3o2)cc1	·	25*	95*
C[C@@H]1O[C@@H](OC[C@H]2O[C@@H](OCc3ccccc3)[C@H](O)[C@@H](O)[C@@H]2O)[C@H](O)[C@H](O)[C@H]1O	·	2	6
NC(=O)c1c(NC(=O)C(Cc2ccccc2)N2C(=O)c3ccccc3C2=O)sc2c1CCCC2 (stereo unspecified)	+	0	-8
O=C(Nc1ccccc1C(=O)O)c1ccc(Br)c(S(=O)(=O)N2CCOCC2)c1	+	0	13
O=C(NCc1nc2ccccc2[nH]1)C1=C[C@@H](C2CC2)C[C@@H](OCc2ccc(CO)cc2)O1	i	·	·
COc1ccc2[nH]c(C(=O)O)c(CCC(=O)O)c2c1	i	0	2
C[C@H]1CCCCO[C@@H](CN(C)C(=O)C2CCCCC2)[C@@H](C)CN([C@@H](C)CO)C(=O)c2cc(NC(=O)c3ccncc3)ccc2O1	i	·	0
COc1ccc([Si](C)(C)[C@H]2[C@H](CCO)O[C@@]3(C(=O)N(Cc4cccc(NC(C)=O)c4)c4ccccc43)[C@@H]2C)cc1	i	38*	·
Cc1noc(C)c1NC(=O)N(C)C[C@H]1OCCCC[C@@H](C)Oc2ccc(NS(C)(=O)=O)cc2C(=O)N([C@@H](C)CO)C[C@H]1C	i	·	-1
COc1ccc(CN(C)C[C@H]2Oc3ccc(NS(C)(=O)=O)cc3CC(=O)N([C@H](C)CO)C[C@H]2C)cc1	·	-6	·
C[C@H](CO)N1C[C@H](C)[C@H](CN(C)Cc2ccccc2)Oc2cc(/C=C/c3ccccc3)ccc2S1(=O)=O	i	·	-10
Cc1cccc(C)c1NC(=O)CN(c1cccc(F)c1)S(C)(=O)=O	i	-2	-2
O=C(C[C@H]1CC[C@H](NC(=O)C2CCC2)[C@H](CO)O1)NCCCN1CCOCC1	i	·	·
COCCNC(=O)c1ccccc1-c1nc(-c2ccc(OC)c(OC)c2)no1	i	-4	3
C[C@@H]1CN([C@H](C)CO)C(=O)c2cc(NS(=O)(=O)c3ccccc3)ccc2O[C@H]1CN(C)Cc1ccc(C(=O)O)cc1	·	-4	·
COc1cc(C2CC(=O)c3c(O)cc(O)cc3O2)ccc1O (stereo unspecified)	i	4	-5
Cc1ccc(C)c(OCC(=O)Nc2cccc(-c3nc4ccccc4o3)c2)c1	i	-3	-4
COC(=O)c1ccccc1NC(=O)COc1ccccc1F	i	1	43
Cc1ccc(OCC(=O)Nc2ncc(C(F)(F)F)cc2Cl)c(Br)c1	i	0	14
N#Cc1c(NC(=O)Cn2c(=O)oc3cc(Br)ccc32)sc2c1CCCC2	i	-1	7
Cc1[nH]c2ccccc2c1C(=O)CSc1ncn[nH]1	i	-1	5
COc1ccc(-c2cc(=O)c3c(OC)cc(OC)cc3o2)cc1	·	1	·
C[C@H](CO)N1C[C@H](C)[C@@H](CN(C)S(=O)(=O)c2cccs2)OCCCC[C@H](C)Oc2ccc(NS(C)(=O)=O)cc2C1=O	+	·	7
SMILES	ID4 SMM	STK33 inh	p53 PUMA act
CC(=O)Nc1ccc(C(=O)CSc2nc(-c3ccccc3)cs2)cc1	i	3	88*
C[C@H](CO)N1C[C@H](C)[C@H](CN(C)S(C)(=O)=O)OCCCC[C@H](C)Oc2ccc(NS(=O)(=O)c3ccccc3)cc2C1=O	i	·	4
Cn1cc(CNC(=O)c2cc(-c3ccc(Br)cc3)nc3ccccc23)cn1	i	0	36
C[C@H]1CN([C@@H](C)CO)C(=O)c2cccc(NC(=O)Nc3ccc4c(c3)OCO4)c2O[C@@H]1CN(C)C	·	·	58*
Cc1ccc(N(CC(=O)Nc2c(C)n(C)n(-c3ccccc3)c2=O)S(C)(=O)=O)cc1Cl	+	-2	-17
C[C@H]1CN([C@@H](C)CO)C(=O)c2cccc(NC(=O)Nc3ccc4c(c3)OCO4)c2O[C@@H]1CN(C)S(C)(=O)=O	·	-3	·
C[C@@H]1CCCCO[C@H](CN(C)Cc2ccc(C(=O)O)cc2)[C@@H](C)CN([C@H](C)CO)C(=O)c2cc(NS(=O)(=O)c3ccc(F)cc3)ccc2O1	·	0	·
C[C@H](CO)N1C[C@H](C)[C@@H](CN(C)Cc2ccc(C(=O)O)cc2)Oc2ccc(NC(=O)Nc3ccccc3)cc2CC1=O	i	·	-4
Cc1cc(OCC(=O)NCc2ccco2)cc(C)c1Br	i	-6	25
NCCCCCCNC(=O)[C@@H]1C[C@@H]2C(=O)N[C@@H](Cc3ccccc3)C(=O)N2[C@@H]1c1ccc(O)cc1	+	-3	·
C[C@H](CO)N1C[C@H](C)[C@@H](CN(C)C(=O)C2CCOCC2)Oc2ncc(C#Cc3cccc(F)c3)cc2C1=O	·	·	0
C[C@@H]1CCCCO[C@@H](CN(C)C(=O)CCC(F)(F)F)[C@@H](C)CN([C@@H](C)CO)C(=O)c2cc(NS(=O)(=O)c3cccs3)ccc2O1	i	·	0
CCCC#Cc1cnc2c(c1)C(=O)N([C@H](C)CO)C[C@@H](C)[C@H](CN(C)Cc1ccc3c(c1)OCO3)O2	i	·	7
Cc1c(C(=O)Nc2nnc(SC/C=C/c3ccccc3)s2)oc2ccccc12	i	-2	54*
Cc1scc2c1N(C(=O)CN1CCN(C)CC1)c1ccccc1NC2=O	i	1	0
C[C@@H]1CN([C@@H](C)CO)C(=O)c2cc(NC(=O)Nc3ccc4c(c3)OCO4)ccc2O[C@H]1CN(C)Cc1ccncc1	+	·	-2
CC(C)NC(=O)Nc1ccc2c(c1)C(=O)N([C@H](C)CO)C[C@H](C)[C@H](CN(C)C(=O)Nc1ccc(F)cc1)OCCCC[C@@H](C)O2	·	0	·
Cc1cc(NC(=O)CN(c2cccc(F)c2)S(C)(=O)=O)ccc1Br	i	-1	-12
COc1cc(OC)nc(NC(=O)CSc2nc3ccccc3o2)n1	i	1	-17
Cc1ccc(C(=O)Nc2ccccc2C(=O)N2CCN(c3ccccc3)CC2)cc1S(=O)(=O)N1CCCCC1	i	1	-1
Cc1cc([N+](=O)[O-])ccc1NC(=O)CSc1nnc(-c2ccccc2)o1	i	4	67*
Cn1c2ccccc2c2c3c(c4c5ccccc5n(CCC#N)c4c21)CNC3=O	·	109*	-53
Cc1noc(C)c1NC(=O)N(C)C[C@H]1OCCCC[C@@H](C)Oc2ccc(NS(=O)(=O)c3cccs3)cc2C(=O)N([C@H](C)CO)C[C@H]1C	+	·	-5
Cc1noc(C)c1NC(=O)N(C)C[C@H]1OCCCC[C@@H](C)Oc2ccc(NS(=O)(=O)c3c(C)noc3C)cc2C(=O)N([C@H](C)CO)C[C@@H]1C	·	4	·
CCc1ccc(OCC(=O)Nc2ccc(C)cc2[N+](=O)[O-])cc1	i	-2	66*
